# Screening data as filed in PubChem BioAssay.
# Most compounds without a hit are left out; they make up all but 11% or so of the library.
# BAZ2B block = blocks human BAZ2B; AID 504333; Potency, µM (doses to about 114 µM), without a hit: at the top dose activity change, negative = inhibition, most hits filed as inhibitors; AlphaScreen BAZ2B-H3K14Ac peptide displacement; 4.4% of 360,000 active; further: on the % scale 0 is the no-effect control and ±100 the full control effect; nearly all actives have a fitted effect of over 60% in size
#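 AlphaScreen luminescence quantifies BAZ2B engagement of H3K14Ac peptide; the protein and biotinylated peptide are both at 50 nM final, buffer PBS pH 7.4 with 0.01% Tween-20, all steps at room temperature.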
# JMJD2A Tudor inh = JMJD2A Tudor domain (human) inhibition; AID 504339; O75164; 4.4% of 390,000 active; Potency, µM (doses to about 114 µM), for inactives: at the top dose activity change, negative = inhibition, hits mostly inhibitors; AlphaScreen JMJD2A-Tudor / H3K4me3 peptide binding; further: on the % scale 0 is the no-effect control and ±100 the full control effect; nearly all actives have a fitted effect of over 50% in size
# HP1b binding inh = blocks HP1-beta chromodomain binding to methylated histone tails; P83916; AlphaScreen HP1-beta / biotin-H3K9me3 peptide binding; Potency, µM (top dose mostly 114 µM), for inactives: top-dose activity change, negative = inhibition, hits mostly inhibitors; 0.56% of 390,000 active; AID 540317; further: nearly all actives have a fitted effect of over 70% in size
# Target sequence (P83916 whole entry, looked up): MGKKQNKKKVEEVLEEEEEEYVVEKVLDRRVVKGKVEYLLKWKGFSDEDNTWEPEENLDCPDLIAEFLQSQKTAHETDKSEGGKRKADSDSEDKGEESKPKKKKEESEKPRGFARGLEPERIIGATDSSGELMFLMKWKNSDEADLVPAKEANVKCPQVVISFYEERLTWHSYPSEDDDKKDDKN
#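 HP1-beta protein (50 nM final) preincubated 30 min at room temperature with biotinylated H3(1-18)K9me3 peptide (50 nM) in PBS pH 7.4, 0.01% Tween-20, then compound added for 30 min. AlphaScreen streptavidin donor/nickel chelate acceptor beads (10 ug/mL final), 30 min dark, luminescence read.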
# L3MBTL1 inh = inhibitors of human L3MBTL1; AlphaScreen L3MBTL1–H3K9me1 peptide binding; 0.66% of 230,000 active; AID 485360; Potency, µM (titrated, usually from 57.1 µM), for inactives: at the top dose activity, negative = inhibition, usual class: inhibitors; further: on the % scale 0 is the no-effect control and ±100 the full control effect; nearly all actives have a fitted effect of over 60% in size
#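 AlphaScreen proximity signal between nickel-chelate acceptor and streptavidin donor beads (final 10 ug/mL) reports binding of 50 nM L3MBTL1 to 75 nM biotin-H3 K9me1 peptide; complex incubated with compounds 30 min at room temperature; cefsulodin titration as control.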
# G9a block = blocks human histone lysine methyltransferase G9a. Potency, µM (doses to about 102 µM), for the others: top-dose activity, negative = inhibition, most hits filed as inhibitors. 8.8% of 350,000 active. G9a H3K9 monomethylation, AlphaScreen, 2 h; further: on the % scale 0 is the no-effect control and ±100 the full control effect; nearly all actives have a fitted effect of over 75% in size
# Target sequence (Q96KQ7 913-1193 limits assumed): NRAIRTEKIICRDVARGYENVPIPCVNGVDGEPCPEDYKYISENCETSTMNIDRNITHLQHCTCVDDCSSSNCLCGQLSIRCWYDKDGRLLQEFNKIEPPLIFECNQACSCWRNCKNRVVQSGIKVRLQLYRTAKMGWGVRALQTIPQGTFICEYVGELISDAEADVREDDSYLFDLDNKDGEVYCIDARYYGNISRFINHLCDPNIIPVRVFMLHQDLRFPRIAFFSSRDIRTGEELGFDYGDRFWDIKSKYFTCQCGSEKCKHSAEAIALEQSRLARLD
#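 Readings reflect AlphaScreen signal from monomethyl-H3K9 antibody detection. HMT at 20 nM; substrate b-H3K9 500 nM; cofactor SAM 20 uM; 2 h RT reaction; compounds tested as titrations in qHTS with 15 min preincubation.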
# Starred values were filed as active, the others as inactive; ? = inconclusive; . = no result given; [ ] = another dose, or the depositor's remark. The call rests on the fitted dose curve; in most records, active means well fitted inhibition curve with a large enough effect; inconclusive means small, poorly fitted or top-dose-only effect; inactive means no such curve, though single readings can be large or run the other way. Potency means the concentration at half of the fitted maximal effect.
SMILES,BAZ2B block,JMJD2A Tudor inh,HP1b binding inh,L3MBTL1 inh,G9a block
CCCC(CCC(=O)Nc1cc([N+](=O)[O-])ccc1O)C(=O)O (centres undefined),56.2µM*,-6.3%,-3.7%,?,?
Nc1c(C(=O)N2CCOCC2)sc(=S)n1-c1ccccc1,-9.5%,?,-42.7%,-7.4%,2.24µM*
Cc1cc(NC(=O)NC2(C(F)(F)F)Oc3ccc(Cl)cc3O2)no1 (centres undefined),-2.9%,?,-8.1%,41.2%,7.94µM*
COCCn1c(=O)c(-c2ccc(OC)cc2)nc2cnc(OCc3ccccc3)nc21,.,.,.,.,-4.7%[0.501 µM]
O=C(Nc1ccc(Nc2ccccc2)cc1)c1ccc(Cl)c([N+](=O)[O-])c1,39.8µM*,50.1µM*,?,-24.9%,.
Fc1cccc(CCN2CCNC[C@@H]2Cc2ccccc2)c1,.,56.2µM*,14.0%,.,.
Cc1nc(C)c(-c2csc(Nc3ccc(N)cc3)n2)s1,28.2µM*,50.1µM*,?,-23.2%,39.8µM*
CCn1c(SCC(=O)NC(=O)NC(C)(C)C)nc2ccccc21,-3.8%,11.2µM*,?,.,-5.0%
COc1cc(C(=O)Oc2c(Sc3ccc(C)cc3)c(C)nn2-c2ccccc2)cc(OC)c1OC,-14.6%,-29.4%,41.9%,.,14.1µM*
OC(CNCCNc1ncccc1C(F)(F)F)COc1ccc(F)cc1 (centres undefined),-0.5%,4.3%,11.1%,7.3%,13.2%
CC(=O)c1ccc(NC(=O)CNc2cc(S(=O)(=O)N3CCOCC3)ccc2N2CCCC2)cc1,-32.7%,?,-16.1%,-3.2%,35.5µM*
Cc1nnc(Nc2ccc(Cl)cc2)s1,4.9%,-0.7%,17.8%,.,?
CC(/C=C1\SC(=S)N(CCC(=O)Nc2ccc(O)cc2)C1=O)=C\c1ccccc1,-35.5%,?,-10.7%,.,-13.1%
Cc1cccc(-n2c(=S)[nH]c3sc4c(c3c2=O)CCc2ccccc2-4)c1,?,?,7.08µM*,.,?
CCOC(=O)c1cc(C#N)c(SCC(=O)c2cc(C#N)c(SC)nc2C)[nH]c1=O,-33.0%,79.4µM*,4.0%,7.2%,50.1µM*
Cc1nn(CC(=O)Nc2ccc3c(c2)OCO3)c(C)c1Cl,-13.8%,1.6%,45.1%,.,70.8µM*
CCN1CCN(S(=O)(=O)c2ccc(Cl)c(C(=O)N(C)C(c3ccccc3)c3ccccc3)c2)CC1,-38.0%,-30.5%,-1.8%,-5.7%,8.91µM*
Cc1ccc(-n2ncc(C(=O)Nc3ccc4c(c3)OCCO4)c2C2CCN(C(=O)OC(C)(C)C)CC2)cc1C,-14.3%[57.1 µM],-35.9%,10.2%,.,?
Fc1cccc(CNc2ncnc3ccc(-c4cccnc4)cc23)c1,7.7%,.,.,-3.5%,-5.1%[12.7 µM]
O=C(Cc1n[nH]c(=O)c2ccccc12)Nc1cc(Cl)ccc1-n1cncn1,13.2%,-4.5%,42.1%,-1.0%,-5.7%
Cn1c(/C(C#N)=C/c2ccccc2Br)nc2ccccc21,9.8%,-16.7%,40.3%,.,0.398µM*
O=C(COC(=O)c1c2c(nc3ccccc13)CCN(Cc1ccccc1)C2)Nc1c(F)cccc1F,-38.7%,?,6.0%,-9.2%,14.9%[59 µM]
Cc1ccc(CN2C(=O)C3CCCN3c3ncccc32)cc1 (centres undefined),?,-25.2%,34.0%,.,-19.9%
Cc1ccc2c(c1)c1c(n2CC(O)CNC(CO)(CO)CO)CCCC1 (centres undefined),?,?,-1.8%,.,50.1µM*
O=c1[nH]c(/C=C/c2cccc3ccccc23)nc2ccccc12,-14.2%,0.0%[57.1 µM],47.7%,-0.3%,31.6%
SMILES,BAZ2B block,JMJD2A Tudor inh,HP1b binding inh,L3MBTL1 inh,G9a block
Cc1cc(NC(=O)C2CCCN(S(=O)(=O)c3cccc4nonc34)C2)ccc1Br (centres undefined),1.4%,-1.7%,28.2%,.,8.2%[59 µM]
CCOc1ccccc1-c1noc(CCCC(=O)Nc2cccc(C(F)(F)F)c2)n1,12.9%,-11.3%,10.4%,.,-0.6%[59 µM]
O=C(COc1ccc(Cl)cc1)NCc1nnc(SCC(=O)Nc2ccc3c(c2)OCCO3)o1,6.4%,79.4µM*,?,7.4%,18.5%[59 µM]
Oc1ccc(Cl)cc1N=Nc1ccccc1,31.6µM*,35.5µM*,-26.7%,?,22.4µM*
O=S(=O)(c1ccc(Cl)cc1)N1CCOCC1,.,-3.5%,24.6%,.,.
COc1cc(/C=N/N2CCN(Cc3ccc(Cl)cc3)CC2)ccc1OC(C)=O,56.2µM*,44.7µM*,?,-22.4%,.
COc1ccc(Nc2ncnc3c2nc2n3CCCC2)cc1Cl,-12.7%,-19.8%,7.5%,.,-30.6%[59 µM]
COc1cccc(OC)c1OCCN(C)C,35.5µM*,1µM*,?,.,?
O=[N+]([O-])c1ccccc1S(=O)(=O)Nc1cccc(-c2ccc(N3CCCC3)nn2)c1,-2.3%,-27.6%,-6.7%,-5.5%,-4.7%[2.33 µM]
COCCOc1cc(NC(=O)CS(=O)(=O)CC(=O)N(C)C)c(Cl)cc1Cl,-10.1%,-10.4%,19.4%,-6.5%,-35.0%
CN(C)C(=O)c1ccc(-c2cc(NCc3cccnc3)ncn2)cc1,.,.,.,.,10.5%[0.501 µM]
CN1C(=O)c2ccccc2Sc2ccc(NC(=O)c3ccc(C#N)cc3)cc21,-11.3%,-14.3%,28.9%,.,-2.6%[59 µM]
NC(Cc1cc(I)c(Oc2cc(I)c(O)c(I)c2)c(I)c1)C(=O)O (centres undefined),.,.,.,.,-38.3%[2.33 µM]
CCOC(=O)C1CCCN(c2c(C(=O)c3ccc(C)cc3)cnc3ccc(OCC)cc23)C1 (centres undefined),50.1µM*,35.5µM*,-16.5%,.,1.41µM*
O=C(Nc1csc([N+](=O)[O-])c1)Nc1ccccc1Cl,-35.2%,1.7%,8.5%,.,12.2%
CSc1oc(-c2ccco2)nc1S(=O)(=O)c1ccc(C)cc1,-4.2%,-12.1%,12.9%,.,28.2µM*
Cc1ccc(-c2cc3ncc(C(=O)c4cc([N+](=O)[O-])ccc4O)cn3n2)cc1,?,-33.6%,17.4%,.,-1.0%[59 µM]
CC1NC(=O)NC1CCCCC(=O)O (centres undefined),.,0.0%[11.4 µM],-19.4%,2.7%,21.5%[59 µM]
Cc1ccccc1Cn1c(CN2CCC(C(=O)NCCN(C)C)CC2)cc2ccccc21,?,?,3.2%,.,?
CCS(=O)(=O)CCSc1nc2ccccc2s1,12.8%,-6.5%,36.1%,3.2%,?
CC(=O)c1c(C)[nH]c(-c2ccccc2)nc1=S,-36.4%,-3.4%,43.5%,-4.2%,3.55µM*
CN1/C(=C\C=Nc2ccc3ccccc3c2)C(C)(C)c2ccccc21,-34.7%,.,.,-0.1%,1.78µM*
CCCC(=O)NC(=S)NNC(=O)c1ccc([N+](=O)[O-])cc1,9.0%,70.8µM*,-5.9%,8.8%,3.16µM*
c1cc2c3c(cccc3c1)NC1(CCCCC1)N2,-31.8%,-30.2%,-6.7%,.,1.12µM*
CC1CCCCC1NC(=O)COC(=O)c1ccc2c(c1Cl)C(=O)c1ccccc1C2=O (centres undefined),?,?,2.4%,-28.8%,-5.0%[59 µM]
COc1ccc(CCNc2nc(-c3sc(C)nc3C)cs2)cc1OC,31.6µM*,3.16µM*,?,.,10µM*
